In PubChem BioAssay (NCI) one finds growth inhibition data, which are given here for 38 molecules.

Each structure is given as a SMILES string. This is part of a sample that, as a whole, favours compounds with a hit. Of some 79,000 tested, about 15% had one in any assay. Unmarked numbers belong to inactive results. Rule as the data show it: active = growth inhibition above about 70%; inactive = the rest.

This test can be described thus: NCI Yeast Anticancer Drug Screen. Data for the mlh1 rad18 strain (AID 175). As to conditions: S. cerevisiae mlh1 rad18 strain growth inhibition; at 50.0 µM; stronger effect = higher value. The method, boiled down: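 Read-out is yeast growth inhibition, calculated against vehicle-only controls. The compound was applied to a strain engineered with DNA damage repair alterations.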
As for `CCOC(=O)CCc1c[nH]c2ccccc12`, the growth inhibition is -3.5%. In the case of `CC(=O)Nc1nc(C)c(CC/C=C/c2ccc([N+](=O)[O-])cc2)c(=O)[nH]1` it was -6.1%; in that of `C=C1C(=O)OC2C=C(C)C3C(OC(=O)c4ccccc4)CC(C)(O)C3CC12` (stereo not drawn), 0.45%; in that of `CCOc1nc(N)nc(C)c1N=Nc1ccc(O)cc1`, -0.4%. For `Nc1ccc(C(=O)N/C(=C\c2cccc([N+](=O)[O-])c2)c2nc3ccc(Cl)cc3[nH]2)cc1`, the growth inhibition was -15.9%. In the case of `O=C1c2ccccc2C(=O)N1/N=C\c1ccc(O)cc1` it was 33.5%; in that of `CCOc1ccc(C(=O)OC(C)C)cc1`, 6.15%; in that of `CC1=NN(c2ccccc2)C(=O)C1=C1SCCCS1`, 1.8%. With `Clc1ccc2c(c1)N(C1CCCN(Cc3ccccc3)C1)c1ccccc1S2` (stereo not drawn) the figure was 47%; with `O=C(OC(=O)c1ccc(Cl)cc1)c1ccc(Cl)cc1`, -7.35%. For `CSC(=S)Nc1nc2ccc(Cl)cc2s1`, the growth inhibition is 3.2%. Turning to `COc1ccc([N+](=O)[O-])c(OC)c1`, the growth inhibition is 9.05%. For `C/C(=N\NC(=O)c1ccncc1)c1ccc(Cl)cc1Cl`, the growth inhibition is 8.5%. For `COc1cc(-c2ccccc2)c(OC)cc1CCl`, the growth inhibition was 20%.

With `CCOC(=O)C(=O)C(CCc1ccc2ccc3cccc4ccc1c2c34)C(=O)OCC` (stereo not drawn), the growth inhibition was 31.4%. On to `O=c1[nH]c2ccccc2nc1/C=C(\O)c1ccc([N+](=O)[O-])cc1`, for which the growth inhibition is 1.6%. In the case of `O=C(NCCO)c1ccc(Cl)cc1` it was -44.5%; in that of `Cc1cc(N=Nc2ccccc2)c2cccnc2c1N`, 14.7%; in that of `CCCCNC(=O)C(C)S(=O)(=O)c1ccc(C)cc1` (stereo not drawn), 11.8%. In the case of `Cc1ccc(C(=O)c2cc3c([nH]c4ccccc43)c(C)c2C(=O)O)cc1` it was 21.1%; in that of `CC(=O)N=Cc1ccccc1O`, -20.7%; in that of `O=C(Nc1ccccc1)c1cccc(F)c1`, 7.6%. With `O=C(O)CNC(=O)CNC(=O)CNC(=O)CNC(=O)CNC(=O)OCc1ccccc1` the figure was 17.4%; with `CCCCNC(=O)OCCN=c1c2ccccc2ccc2ccccc12`, -15.4%; with `CCn1c(O)c(C=Nc2ccccc2)s/c1=N/Nc1nc(C)cs1`, -27.5%. With `CCCCC(=O)N/N=C/c1c[nH]c2ccc(Br)cc12`, the growth inhibition was 0.05%.

Consider `Cc1ccc(OCc2ccccc2)n[n+]1[O-]`, for which the growth inhibition was -3%. Turning to `Cc1cc(C)n(-c2ccc(Cl)nn2)n1`, the growth inhibition was -1.7%. Consider `N/N=C/c1ccc2ccccc2n1`, for which the growth inhibition is -19.6%. With `COC(=O)CC(=O)/C(=C/C(C/C=C(\C(=O)CC(=O)OC)C(=O)OC)OC)C(=O)OC` (stereo not drawn) the figure was 32.3%; with `CC1(C)C2CC=C(CCO)C1C2` (stereo not drawn), -21.4%. Consider `CCCOC(C)OCCC#CCC(C)OC(=O)CC(Cl)(Cl)Cl` (stereo not drawn), for which the growth inhibition was -9.35%. For the molecule `Cc1cc(=NO)cc(C)n1O`, the growth inhibition was 7.85%. On to `CC(=O)Nc1nc(C)c(CC/C=C/c2ccc([N+](=O)[O-])cc2)c(Cl)n1`, for which the growth inhibition was 53%. In the case of `COc1cc(/C=C2/C(=O)N(C(=O)c3ccc(Cl)cc3)N=C2C)cc(OC)c1OC` it was 39%. In the case of `CC(=O)NNc1nc(C)c(C(/C=C/c2ccc(/C=C/C(=N\NC(=O)c3ccncc3)c3sc(NNC(C)=O)nc3C)cc2)=N/NC(=O)c2ccncc2)s1` it was -13.3%. With `COC(=O)NC(C(F)(F)F)(C(F)(F)F)P1(=O)OCCCO1` the figure was 37.6%; with `CSc1ccc(C(=O)c2ccc(SC)cc2)cc1`, -17.2%.
